Sampled rows, rich in hits. Any-hit rate of the full collection: about 2.9%.
HGIII-sPLA2 inh: human group III sPLA2 inhibitors, primary screen, biochemical, QFRET, BODIPY PC-A2 liposome substrate | Group 3 secretory phospholipase A2 (Homo sapiens), Q9NZ20 | QFRET BODIPY PC-A2 liposome hydrolysis, fluorescence | inhibition, % at 12.2 µM | 370,000 compounds, 0.56% hits | AID 743126, 2013;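 active means inhibition above mean plus 3 SD of compounds lying within the high and low control bounds, cut at about 19% in these data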;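 further: 0% = median of test compound wells and 100% = no enzyme DMSO wells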
Cardio protect: cardioprotection against H2O2-induced cell death, primary screen, uHTS, H9c2 cells, ATPLite luminescence; H9c2 cardiomyocytes, H2O2 injury protection, 2 h; protection from H2O2 cell death, % at 20 µM; 360,000 compounds, 0.63% hits; AID 588492, 2011;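 active means compounds giving at least 50% protection of heart cells from peroxide-induced death in the single-dose screen, raw or plate-pattern-corrected value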;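 further: 0% = DMSO wells with peroxide and 100% = DMSO wells without peroxide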
ABHD5 PLIN5 PPI: ABHD5-PLIN5 interaction inhibitors, primary screen, cell lysate, split luciferase complementation, luminescence; Perilipin-5 (Homo sapiens) + 1-acylglycerol-3-phosphate O-acyltransferase ABHD5 (Homo …; Split G. princeps luciferase complementation, 4 h; inhibition, % at 4 µM; 360,000 compounds, 0.78% hits; AID 602281, 2012;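 active means inhibition above the mean inhibition across every tested compound plus 3 SD, cut at about 22% in these data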;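 further: 0% = DMSO only wells and the 100% control is not disclosed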
Myeloid diff MLP: induction of myeloid progenitor differentiation, primary screen, cell-based, flow cytometry, MLPCN library; calls only at 10 µM; 360,000 compounds, 1% hits; AID 624256, 2012; ER-HoxA9 myeloid progenitors, lysozyme-GFP differentiation;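 active means normalized GFP-positive differentiation at or above the plate's own cutoff, the solvent-only control mean plus 3 SD; inconclusive means no clear call, values can overlap the other calls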;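 further: cells exposed to compound for four days before flow analysis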
Rtt109 HAT inh: inhibitors of C. albicans Rtt109/Vps75 HAT, primary screen, biochemical, ThioGlo CoA-SH fluorescence, plate reader | AID 540336, 2011 | purified Rtt109/Vps75, 4 h | inhibition, % at 34.9 µM | Histone acetyltransferase RTT109 (Candida albicans (strain SC5314 / ATCC MYA-2876)), … | 330,000 compounds, 0.16% hits;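 active means inhibition of at least 50% in every replicate; inconclusive means best replicate reaches 50% inhibition but some replicates fall short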
DAGLB inh: DAGLB lipase inhibitors, primary screen, biochemical, fluorescence, HTS; 340,000 compounds, 0.059% hits; Diacylglycerol lipase-beta (Homo sapiens), Q8NCG7; inhibition, % at 5.17 µM; HEK293T DAGLB membrane lysate, EnzChek fluorogenic substrate; in the data active means inhibition above about 34%;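 further: 0% = enzyme with vehicle and 100% = wells lacking enzyme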
Target sequence (Q8NCG7 whole entry, looked up): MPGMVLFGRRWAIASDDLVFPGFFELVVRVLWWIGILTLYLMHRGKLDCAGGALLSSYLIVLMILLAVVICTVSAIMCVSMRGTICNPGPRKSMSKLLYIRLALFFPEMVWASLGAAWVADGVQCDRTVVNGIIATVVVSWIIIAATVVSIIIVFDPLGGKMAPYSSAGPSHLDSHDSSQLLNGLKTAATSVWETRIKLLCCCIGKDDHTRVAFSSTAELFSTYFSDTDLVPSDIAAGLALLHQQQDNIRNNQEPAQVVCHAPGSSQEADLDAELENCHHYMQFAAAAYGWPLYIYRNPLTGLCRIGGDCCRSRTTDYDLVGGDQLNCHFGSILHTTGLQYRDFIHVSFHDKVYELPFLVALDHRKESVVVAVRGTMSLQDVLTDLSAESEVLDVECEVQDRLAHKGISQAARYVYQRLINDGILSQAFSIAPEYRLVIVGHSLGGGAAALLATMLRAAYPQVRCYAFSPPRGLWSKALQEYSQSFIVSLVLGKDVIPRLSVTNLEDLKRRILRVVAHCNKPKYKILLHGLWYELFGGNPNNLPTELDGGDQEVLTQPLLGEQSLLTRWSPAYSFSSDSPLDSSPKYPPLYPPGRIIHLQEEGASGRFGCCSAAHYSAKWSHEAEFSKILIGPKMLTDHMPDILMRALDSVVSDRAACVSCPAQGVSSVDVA
Myeloid diff CP1: inducers of myeloid progenitor differentiation, confirmation, cell-based, GFP/Mac1 flow cytometry, cherry pick 01 | 2,300 compounds, 2% hits | AID 651706, 2012 | ER-HoxA9 myeloid progenitors, GFP/Mac1 double-positive flow | calls only | shares compounds with Myeloid diff MLP;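 active means share of green or green-and-red cells above 9 and 9% in run 1 or 4 and 3% in run 2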
GFP autofluor: flagged as fluorescent in myeloid differentiation counter-screen | shares compounds with Myeloid diff MLP | ER-HoxA9 myeloid progenitors, no estrogen, GFP autofluorescence flow cytometry; vehicle wells 0%, positive control 100% | fluorescence response, % (concentration not given with the values) | 2,300 compounds, 7.4% hits;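 active means over 5% cells positive for green fluorescent reporter, or over 2% positive for both it and APC stain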;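 further: range taken on the double positive population between DMSO and positive control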
Starred values were filed as active, the others as inactive; i = inactive; ? = inconclusive; / = no result shown; + = active, no number.

SMILES | HGIII-sPLA2 inh | Cardio protect | ABHD5 PLIN5 PPI | Myeloid diff MLP | Rtt109 HAT inh | DAGLB inh | Myeloid diff CP1 | GFP autofluor
CC(C)N(C(=O)[C@H]1C[C@H](CC(=O)NCCN2CCOCC2)C(=O)N2CCc3c([nH]c4cc(-c5ccco5)ccc34)[C@]12C)C(C)C | -15.1 | 13.0 | 12.5 | i | 1.1 | 2.3 | / | /
O=C(NNC(=O)c1ccc2ccccc2n1)c1ccc(O)cc1 | -38.9 | 20.7 | -4.6 | i | 3.5 | -0.2 | / | /
CN1OC[C@@H]2CN(C(=O)CCc3ccccc3)[C@H](c3cccc(Oc4ccccc4)c3)C[C@@H]21 | -6.4 | 14.0 | -0.9 | i | -19.9 | 2.0 | i | 0.6
COc1ccccc1C1CC(c2ccc(Br)cc2)=NN1C(=O)c1cccnc1 (stereo unspecified) | -15.3 | -1.3 | 7.3 | i | 1.5 | 0.3 | i | 0.0
Cc1ccc(C(=O)ON=C2CCN(S(=O)(=O)c3ccccc3)CC2)cc1 | -5.2 | -2.8 | 4.0 | i | -5.5 | -3.2 | i | 0.0
CCCc1ccc(OCc2ccc(C(=O)NN)o2)c(OC)c1 | -11.0 | 0.4 | -4.5 | + | -5.2 | -5.2 | i | 0.0
COc1ccc(N(C)S(=O)(=O)c2ccc3c(c2)oc(=O)n3C)cc1 | 2.6 | -3.7 | 0.6 | i | 27.2 | -2.9 | / | /
CCCN(CCC)c1nc(N(CCC)CCC)[nH]c(=O)n1 | -2.4 | -8.6 | 4.7 | i | 8.7 | 1.4 | / | /
Clc1cccc(OCc2nc(-c3ccncc3)n[nH]2)c1 | -2.4 | 6.2 | 3.8 | i | -11.2 | 0.8 | i | 0.3
O=C(O)C(c1ccccc1)N1C(=O)/C(=C\c2ccc(-c3ccc(Br)cc3)o2)SC1=S (stereo unspecified) | -11.8 | -3.4 | 5.7 | + | 9.8 | 1.1 | i | 26.1*
O=S(=O)(N/N=C\c1ccccc1O)c1ccc(Cl)cc1 | 3.8 | -2.4 | -1.7 | i | -5.8 | 4.6 | / | /
C/C(Cc1ccccc1)=N\NC(=O)CNC(=O)c1ccc(Br)cc1 | 1.2 | -1.5 | 2.8 | + | / | 0.5 | i | 0.6
O=C1C2C(C(=O)N1CC1CCCO1)C1C=CC2C12CC2 (stereo unspecified) | 9.7 | 6.5 | -5.5 | / | -0.5 | -1.2 | i | 0.9
CCSCCC(NC1=CC(=O)CC(C)(C)C1)C(=O)O (stereo unspecified) | 0.8 | 3.5 | 5.2 | + | 2.7 | -4.0 | i | 0.3
O=C(COc1ccccc1)Nc1cc(S(=O)(=O)N2CCOCC2)ccc1N1CCCC1 | -3.4 | 1.7 | 2.4 | i | 10.5 | -1.6 | / | /
CC(/C=C/c1ccccc1F)=N\NC(=O)c1ccccc1 | -1.8 | 23.1 | 6.1 | i | 14.0 | -2.9 | / | /
COc1ccccc1NS(=O)(=O)c1cc([N+](=O)[O-])ccc1N/N=C/c1c[nH]c2ccccc12 | -8.1 | -7.0 | 10.0 | + | 7.4 | 17.6 | i | 46.2*
O=C(O)c1ccccc1Nc1ccc([N+](=O)[O-])cc1 | -3.7 | 9.6 | -6.8 | i | 10.8 | 7.2 | + | 0.7
CC(=O)c1ccc(N2CCN(c3ncc(C(F)(F)F)cc3Cl)CC2)cc1 | 5.4 | -36.0 | 2.7 | i | 2.5 | -7.2 | / | /
Cc1sc2ncn(CC(=O)NCc3ccccn3)c(=O)c2c1S(=O)(=O)N1CCOCC1 | 2.6 | 2.4 | -1.3 | i | -12.1 | 1.0 | i | 0.3
COc1ccccc1NS(=O)(=O)c1ccc(N/N=C/c2ccccc2OCC(=O)O)c([N+](=O)[O-])c1 | -27.9 | 2.1 | 5.4 | i | -0.9 | 31.2 | / | /
CC(C)(C)C(=O)Nc1cc(NC(=O)C(C)(C)C)cc(C(=O)NNC(=O)c2ccncc2)c1 | -1.8 | -1.4 | 2.3 | + | 1.7 | -1.8 | i | 0.0

Compound activity as filed in PubChem BioAssay.
